We go through 17 compounds from PubChem BioAssay (NCATS).

Active and inactive are the calls of the source. Calls follow the shape of the dose curve; as a rule, active = well fitted curve in the direction sought with a large enough effect; inconclusive = small, poorly fitted or top-dose-only effect, or effect the other way, or another doubt; inactive = no such curve, though single readings can be large or run the other way.

The assay can be described thus: qHTS of Nrf2 Activators: LOPAC Validation (AID 624149). Also: 0% is about no effect. The note with it: Nrf2/ARE reporter cell assay; series mostly up to 46.1 µM; activation: at the top concentration. The text has this: Many diseases have some form of oxidative stress injury and ties to inflammation, causing a host of problems for the patient. The antioxidant response element (ARE) plays an important role in alleviating the harmful effects of oxidative stress. The antioxidant response element (ARE) is a transcriptional regulatory element involved in the activation of genes coding for a number of antioxidant proteins and detoxifying enzymes. These enzymes work in concert to protect tissues from oxidative insults and chemical toxicities in human hepatocytes and immune cells. The protective effects of ARE activation are primarily triggered through Nrf2 (NF-E2-related factor) binding to and activating AREs. It is known that Nrf2 controls the production of over 250 antioxidant and detoxification proteins (Hu et al., 2006), thereby protecting tissues by increasing cellular antioxidant content and suppressing inflammatory signaling pathways. The transcription factor Nrf2 is a central link between oxidative chemicals, such as phenolic antioxidants and electrophilic compounds, and the activation of ARE. Nrf2 levels are constitutively low as a consequence of its interaction with Keap1, which targets its degradation (Zipper and Mulcahy, 2002). Electrophiles react with key cysteine residues in Keap1, releasing Nrf2 and allowing its translocation to the nucleus. Once within the nucleus, Nrf2 complexes with coactivators such as p300, and binds to the AREs to induce gene transcription of cytoprotective enzymes, resulting in the prevention of toxicity. Activation of Nrf2 protects tissues by increasing cellular antioxidant content and suppressing inflammatory signaling pathways. Identifying novel and potent Nrf2 activators by using the AREc32 cell line to detect ARE activation by small molecules will lead to the identification and development of probes to study protective pathways in multiple tissues. These specific probes are essential to study the ARE pathway, and eventually to determine whether this pathway does activate genes that could protect against a host of diseases, including cardiovascular diseases, obesity, diabetes, Alzheimer's, and Parkinson's disease.
This project's aim is to identify novel and potent Nrf2 activators by using the AREc32 cell line to detect ARE activation by small molecules, which will lead to the identification and development of probes to study the ARE pathway.
NIH Chemical Genomics Center [NCGC]
NIH Molecular Libraries Probe Centers Network [MLPCN]
Assay Submitter (PI): Curtis Klaassen, University of Kansas Medical Center
5 uL of 1000 cells/well of AREc32_Fluc cells are seeded into 1536-well plate in OPTI-MEM medium with 5% FBS. The plates are incubated overnight at 37 deg C with 5% CO2. Then through pin tool transfer, 23 nL of compounds are added to each well before a 24 hr incubation at 37 deg C with 5% CO2. After the addition of 2.5 uL of Steady-Glo. the plates are kept at RT for 30 min, before they are read on the ViewLux
Background: Quantitative high-throughput screening tests each substance at several concentrations.
`NC(=O)c1ccc2[nH]ccc2c1`: the “activation” value was -0.453% (inactive).

In the case of `CCN(CC)CC#CCOC(=O)C(O)(c1ccccc1)C1CCCCC1` (configuration not stated), the “activation” value is -0.523% (inactive).

`COc1cc2ncnc(Nc3cccc(Cl)c3)c2cc1OC`: the “activation” value is -1.23% (inactive).

Take `Nc1nc(N)c2nc(CNc3ccc(C(=O)NC(CCC(=O)O)C(=O)O)cc3)cnc2n1` (configuration not stated): the “activation” value was -2.24% (inactive).

Consider `CCN(CC)CCn1c(=O)c(Cc2ccc(OC)cc2)nc2ccccc21`, for which the “activation” value is -1.34% (inactive).

For the compound `O=C(O)C1CCCN(CCC=C(c2ccccc2)c2ccccc2)C1` (configuration not stated), the “activation” value was -0.919% (inactive).

In the case of `OCc1ccc(-c2nn(Cc3ccccc3)c3ccccc23)o1`, the “activation” value was 6.9% (inactive).

As for `CC1=C(C(=O)O)N2C(=O)[C@@H](NC(=O)C(N)c3ccccc3)[C@H]2SC1` (some centres not stated), the “activation” value was -1.93% (inactive).

For the compound `CC(=O)[C@H]1CC[C@H]2[C@@H]3CCC4=CC(=O)CC[C@]4(C)[C@H]3CC[C@]12C`, the “activation” value was -2.24% (inactive).

In the case of `CCCCS(=N)(=O)CCC(N)C(=O)O` (configuration not stated), the “activation” value was -0.053% (inactive).

As to `N[C@@H](Cc1ccc(O)c(O)c1)C(=O)O`, the “activation” value is -2.28% (inactive).

In the case of `CC(C)NCC(O)c1ccc(NS(C)(=O)=O)cc1` (configuration not stated), the “activation” value is -2.53% (inactive).

On to `CC1CC2C3CCC4=CC(=O)C=C[C@]4(C)[C@@]3(F)[C@@H](O)C[C@]2(C)[C@@]1(O)C(=O)CO` (some centres not stated), for which the “activation” value is -1.74% (inactive).

As for `Cc1ccc(S(=O)(=O)N[C@@H](Cc2ccccc2)C(=O)CCl)cc1`, the “activation” value was -1.81% (inactive).

With `CCN1CCCC1CNC(=O)c1cc(S(N)(=O)=O)ccc1OC` (configuration not stated), the “activation” value was -0.283% (inactive).

Consider `NC(=O)c1cccc(N)c1`, for which the “activation” value was -0.709% (inactive).

In the case of `COc1cc2nc(N3CCCN(C)CC3)nc(NC3CCN(Cc4ccccc4)CC3)c2cc1OC`, the “activation” value was 8.33% (inactive).
